Assay outcomes as filed in PubChem BioAssay.
Shown are actives, neighbours in structure and some others; about 2.1% of the full set was active somewhere.
CTSL1 counter-1: cathepsin L1 inhibition, PFM18AAP counter-screen; recombinant F. hepatica cathepsin L1, Z-Leu-Arg-MCA fluorescence; inhibition, % at 5.96 µM; hit rate 0.49% among 300,000;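 active = inhibition above the mean of all tested compounds plus 3 SD, set per screening campaign, cut at about 17% in these data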;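 also: 0% = plate median of test compound wells and 100% = 1 µM Z-Phe-Ala-diazomethylketone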
Rin1-Abl PPI inh: inhibitors of human Rin1-Abl protein interaction; TR-FRET Rin1/Abl binding, biochemical; inhibition, % at 7.35 µM; hit rate 0.4% among 360,000; AID 588664; in the data active = inhibition above about 5%, passing the limit was not always enough
PfM18AAP inh-1: PfM18AAP enzyme inhibition; hit rate 1.2% among 290,000; AID 1822; recombinant PfM18AAP, H-Glu-NHMec fluorogenic cleavage; inhibition, % at 7.35 µM;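 active = inhibition above the campaign mean inhibition over all tested compounds plus 3 SD, cut at about 28% in these data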;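 also: 0% = plate median of test compound wells and 100% = 2 mM ZnCl2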
Calb FLC: affects C. albicans growth with fluconazole. C. albicans CaCi-2 (fluconazole-resistant clinical isolate) + fluconazole, Alamar Blue growth, 48 h. growth inhibition, % (no concentration beside the values). hit rate 0.57% among 300,000. AID 1979;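 active = growth inhibition above about 58% in most replicates, limit read from the data, passing the limit was not always enough; inconclusive = exactly half the replicates above a set limit; inactive = most replicates below a set limit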;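 also: all wells also contain fluconazole at 8 µg/ml as a sub-toxic cotreatment; 0% = median of DMSO wells and 100% = median of geldanamycin control wells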
PfM18AAP inh-2: PfM18AAP inhibition, confirmation. shares compounds with PfM18AAP inh-1. inhibition, % at 7.35 µM. recombinant PfM18AAP, H-Glu-NHMec fluorogenic cleavage. AID 2170. hit rate 28% among 2,400;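 active = mean inhibition over replicate wells above the hit cutoff set for the earlier primary screen, cut at about 29% in these data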;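 also: 0% = median of test compound wells and 100% = 2 mM ZnCl2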
CTSL1 counter-2: Cathepsin L (human) inhibition, confirmation; shares compounds with PfM18AAP inh-1; 2,400 tested, under 10 active; AID 2178; inhibition, % at 5.96 µM; purified cathepsin L1, Z-Leu-Arg-MCA fluorescence;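 active = average inhibition across replicates above the hit cutoff set in the earlier primary screen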;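 also: 0% = median of test compound wells and 100% = Z-Phe-Ala-diazomethylketone 1 µM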
Target sequence (P07711 whole entry, looked up): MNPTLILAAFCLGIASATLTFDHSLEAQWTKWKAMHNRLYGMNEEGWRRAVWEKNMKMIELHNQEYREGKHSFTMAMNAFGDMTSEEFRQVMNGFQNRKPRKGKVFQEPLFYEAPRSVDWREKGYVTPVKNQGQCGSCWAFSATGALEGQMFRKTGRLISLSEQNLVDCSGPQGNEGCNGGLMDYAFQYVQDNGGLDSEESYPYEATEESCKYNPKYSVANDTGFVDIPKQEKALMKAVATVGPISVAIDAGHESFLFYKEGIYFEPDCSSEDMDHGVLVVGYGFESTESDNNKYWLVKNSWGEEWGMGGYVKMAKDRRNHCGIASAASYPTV
* hit, by the source's call; ? = inconclusive; · = no result given.

SMILES	CTSL1 counter-1	Rin1-Abl PPI inh	PfM18AAP inh-1	Calb FLC	PfM18AAP inh-2	CTSL1 counter-2
Cn1c(CO)nc2cc(N)ccc21	1.0	2.1	38.9*	-7.8	-45.2	0.9
CSc1cccc(NC(=O)N2CCc3ccc(NC(=O)c4ccccn4)cc3C2)c1	2.0	-0.9	14.3	-3.3	·	·
S=c1[nH]c(-c2ccccc2)cn1/N=C/c1cccs1	2.0	-4.8	47.4*	-3.0	39.4*	2.6
Cc1ccc2ccccc2[n+]1CCCS(=O)(=O)[O-]	-0.5	5.2	1.1	5.4	·	·
O=C(CP(=O)(c1ccccc1)c1ccccc1)Nn1cnnc1	-1.5	-0.7	34.5*	-6.9	49.1*	5.2
COc1ccc(-n2c(=S)[nH]c3cc(C(=O)NCc4ccccc4)ccc3c2=O)c(OC)c1	4.5	4.6	4.5	6.1	·	·
COc1cccc(C(=O)O[C@@H]2[C@H](Cc3ccccc3)NS(=O)(=O)[C@H]3C[C@@H]4C=C[C@]23O4)c1	·	2.4	·	·	·	·
Cc1nnc(SCc2cc(=O)[nH]c(=S)[nH]2)s1	-3.3	-2.0	46.6*	-5.6	15.5	0.5
CCN(CCCNC(=O)C1CCN(S(=O)(=O)CC)CC1)c1cccc(C)c1	-2.3	3.1	3.5	22.4	·	·
CCOC(=O)c1sc(NNC(=O)c2ccc(C)cc2)nc1C	-3.0	1.9	36.5*	4.8	7.7	-0.5
Cc1nnc(N/N=C\c2ccc(-c3cccc(C(=O)O)c3)o2)n1N	0.6	1.7	51.4*	28.6	4.6	-1.9
CCOC(=O)c1ccc(NC(=O)Nn2cnnc2)cc1	·	1.1	72.4*	-17.7	64.1*	1.2
COc1ccc(OC)c(/C=N/NC(=O)CCc2c(C)n[nH]c2C)c1	1.9	-0.4	-6.7	-2.2	·	·
C/C(=N\Nc1ccc(C(=O)O)cc1)c1ccc(Br)cc1	4.1	-3.0	31.7*	3.2	-22.2	5.4
Cc1ccc2nc3c(cc(C(=O)NCC4CCCO4)c(=N)n3C3CCCC3)c(=O)n2c1 (centres undefined)	1.0	-5.4	-2.2	-5.0	·	·
O=c1c2cc3c(=O)n(-c4ccccc4O)c(=O)c3cc2c(=O)n1-c1ccccc1O	-2.6	1.4	41.1*	-0.3	-40.3	5.5
Nc1c(/C=C2/C=CC(=O)C(O)=C2)c(=O)nc2sc(CC(=O)N3CCCC3)nn12	3.2	1.4	63.0*	-4.2	43.5*	-1.7
COc1cc(/C=C/C(=O)c2cccc([N+](=O)[O-])c2)cc(OC)c1OC	1.4	-6.0	7.5	19.7	·	·
COc1ccc(C(O)(C(=O)NNc2ccc(C)cc2)c2cccs2)cc1 (centres undefined)	6.1	3.0	41.7*	109.6*	-47.0	-0.8
Cc1cc(N2CCCC2)ccc1/C=N/n1cnnc1	2.1	2.1	32.0*	-2.1	3.0	1.7
O=C(CN1C(=O)c2ccccc2S1(=O)=O)c1ccc(O)c(O)c1	0.1	0.6	47.4*	-4.0	35.3*	5.2
O=C(NCCCNC(=O)c1cnccn1)c1ccc(Cl)cc1	-4.8	1.9	-4.4	-6.0	·	·
Fc1ccccc1/C=N/n1cnnc1	1.5	0.5	13.6	-4.6	·	·
NC(=O)c1c(NC(=O)c2cccnc2)sc2c1CCCCC2	0.9	1.7	32.8*	1.2	-34.8	0.9
Cc1c(Cl)cccc1NC(=O)Nn1cnnc1	·	4.3	82.0*	-17.4	64.6*	1.4
SMILES	CTSL1 counter-1	Rin1-Abl PPI inh	PfM18AAP inh-1	Calb FLC	PfM18AAP inh-2	CTSL1 counter-2
O=C(NNc1cccc(Cl)n1)Nc1cccc(C(F)(F)F)c1	-3.8	0.9	54.0*	-16.0	37.0*	0.9
N#CC1=C(N)SC(N)=C(C#N)C1C1CC=CCC1 (centres undefined)	-2.4	-0.9	35.8*	3.2	-10.8	-2.9
O=C(O)Cc1c[nH]c2ccccc12	4.5	-2.6	·	-1.1	·	·
Cc1cc(C(=O)CSc2nc(N)cc(N)n2)c(C)n1C1CC1	0.3	0.6	36.4*	-12.4	-15.2	2.2
Cc1cc2c(C)nc(N/N=C/c3ccc(F)cc3)nc2o1	1.6	-1.8	46.1*	-42.5	-48.8	0.0
O=c1[nH]nc(Cc2ccccc2)c2ccccc12	-0.8	-0.8	0.7	20.0	·	·
N=C(N)c1ccc(Cl)cc1	0.7	3.0	1.9	-11.3	·	·
O=C(CCCSc1ccccc1)Nc1nc(-c2ccco2)c(-c2ccco2)s1	-4.7	2.0	8.6	-1.1	·	·
